For 55 compounds, Percent Effect results are on record in ChEMBL document CHEMBL3988442, “University of Dundee, Small-Polar-MMV Screening Library” (2021).

Molecules are shown by their SMILES. Among all 69,000 compounds or so, about 420 (0.61%) showed an effect of 50% or more. What follows is part of a selection rich in strong results, with near analogues and random picks from the rest.

The test deals with T1, Histidine--tRNA ligase (Leishmania infantum) (UniProt A4I591).
T1 sequence (whole entry): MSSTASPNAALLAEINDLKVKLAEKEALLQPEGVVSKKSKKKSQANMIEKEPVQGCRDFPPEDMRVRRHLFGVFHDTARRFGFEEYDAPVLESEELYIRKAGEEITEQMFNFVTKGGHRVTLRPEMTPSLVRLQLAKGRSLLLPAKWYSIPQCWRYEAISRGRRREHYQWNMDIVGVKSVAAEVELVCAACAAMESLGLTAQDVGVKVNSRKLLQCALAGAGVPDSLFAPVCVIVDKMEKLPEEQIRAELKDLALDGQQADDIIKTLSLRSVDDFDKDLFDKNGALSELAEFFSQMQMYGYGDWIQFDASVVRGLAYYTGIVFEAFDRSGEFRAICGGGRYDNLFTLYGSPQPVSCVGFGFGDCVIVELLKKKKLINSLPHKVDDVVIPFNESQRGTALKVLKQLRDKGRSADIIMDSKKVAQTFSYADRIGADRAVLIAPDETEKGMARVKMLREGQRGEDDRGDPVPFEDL
The test is described as follows: Leishmania infantum Histidine tRNA synthetase (LdHisRS). Type of test: functional. On the set-up: scale not given: in the data most compounds retested in dose-response had high values. The note with it: 30 µM.
For `COCCN1CCC2(CC1)CN(CCn1cccn1)C(=O)CO2`, the Percent Effect was 16.2%.

Take `CN(Cc1ccco1)C(=O)Nc1ccc(=O)n(C)c1`: the Percent Effect was 102%. On to `Cc1[nH]/c(=N\C(=O)c2csc(NCC(C)C)n2)sc1C`, for which the Percent Effect is 20.9%. Turning to `Cc1cc(O)ncc1NS(=O)(=O)c1cccc(F)c1F`, the Percent Effect is 95.2%. Turning to `O=C(NC1CC1)[C@H]1COC[C@H]2CN(c3ncc(F)cn3)C[C@H]21`, the Percent Effect was determined as 12%. The value for `Cc1cccc(NC(=O)c2[nH]nc(C(C)C)c2Br)n1` was 12.5%; that for `COc1ccccc1N1CCC(CNCc2cccc(OC)c2OC)C1` (stereo not given) was 59.5%. The value for `Cc1cc2nc(SCC(=O)N3CCCC3)n(C)c(=O)c2[nH]1` was 5.26%.

Consider `O=C(Cc1ccsc1)N1C[C@H]2CCC[C@@]2(COCc2ccccn2)C1`, for which the Percent Effect was 7.92%. In the case of `NC(=O)NCC(=O)N1C[C@H]2CC[C@@H]1CN(Cc1cscn1)C2`, the Percent Effect was 0%. As to `COCCNC(=O)[C@H]1CN(Cc2scnc2C)C[C@H]2OCC[C@@H]12`, the Percent Effect came out at 13.3%. Under `c1ccc(Oc2ccc(OC34CCCN(CC3)C4)cc2)cc1` (stereo not given) stands 61.2%; under `CCS(=O)(=O)N1CCC2(CC1)CC[C@@]1(C(=O)N(C)C)CN(C(C)=O)C[C@@H]21`, 12.8%; under `Cc1cc(CN2CC[C@H]3OCC[C@@]3(C(=O)NCc3ccco3)C2)no1`, 11.4%.

For the compound `Cc1ccc(N2CCCC3(COCCN(c4nccs4)C3)C2)nn1` (stereo not given), the Percent Effect stood at 11.4%. The value for `CC(=O)Nc1ccc2nc(-c3nccn3C[C@@H]3CCCO3)ccc2c1` was 51.1%; that for `CN1CCN(Cc2nc3c(s2)CCCC3)[C@H]2CS(=O)(=O)C[C@H]21` was 18.3%; that for `O=C(c1ccc2nccnc2c1)N1CCN(CCO)[C@@H]2CS(=O)(=O)C[C@@H]21` was 3.97%. On to `Cc1n[nH]c(C)c1CN1CC[C@@H]2[C@@H](CCC(=O)N2CCc2c[nH]cn2)C1`, for which the Percent Effect is 19.4%. The value for `CN1CC(NC(=O)CCOc2cccc(Cl)c2)CC1=O` (stereo not given) was 4.22%; that for `Cc1ccc(C)c(OC(C)C(=O)NCc2cccnc2)c1` (stereo not given) was 0%. On to `Cc1nc(COC[C@@H]2CC[C@H]3[C@H](CCN3C(=O)C3CC3)O2)cs1`, for which the Percent Effect amounted to 14.7%. Regarding `CCO[C@@H]1CC[C@H]2[C@H]1OCCN2S(=O)(=O)C1CC1`, the Percent Effect was 4.17%. The value for `O=C(C1=CCCC1)N1C[C@H]2CCC[C@@]2(COCc2ccncc2)C1` was 25.7%. For `COc1cc(F)c(CN2CCN(CC(C)C)C(=O)C2C)cc1OC` (stereo not given), the Percent Effect came to 10.8%. In the case of `CC(C)n1nc2c(cc1=O)CN(Cc1nc(-c3ccco3)no1)CC2`, the Percent Effect stood at 2.67%. Take `CCN1C(=O)CC[C@@H]2[C@H]1CCN2S(=O)(=O)Cc1ccc(C)cc1`: the Percent Effect turned out to be 8.06%.

For the compound `COc1ccc(-c2nc(CCNCc3ccncc3)co2)cc1`, the Percent Effect was 24.5%. The value for `COc1ccccc1CN1C(=O)O[C@@H]2CN(CC3CC3)C[C@@H]21` was 10%; that for `CC(=O)N1CCN2C[C@H](CO)[C@@H](c3ccccc3)[C@H]2C1` was 2.04%. Take `O=C1O[C@@H]2CN(Cc3cc4ccccc4o3)C[C@@H]2N1Cc1ccccn1`: the Percent Effect stood at 0%. Under `Cc1cc(NC(=O)CN2CCc3nn(C)c(=O)cc3C2)on1` stands 56.7%. In the case of `O=C(NC[C@@]1(COc2cnccn2)C[C@@H](O)[C@@H](O)C1)C1CC1`, the Percent Effect stood at 5.41%. Under `Cn1nc2c(cc1=O)CN(Cc1nnc(-c3ccc(F)cc3)o1)CC2` stands 78.7%; under `Cc1ccc(CN2CC[C@H]3[C@@H]2CCC(=O)N3CCN2CCCC2)s1`, 5.11%. Under `CNC(=O)[C@H]1C[C@@H]2CN(C(=O)c3ccco3)C[C@@H]2N1S(C)(=O)=O` stands 17%. For `COCc1nc2c(o1)CN(C(=O)NCc1ccccc1)C2`, the Percent Effect turned out to be 16%. Turning to `COc1ccccc1CN(C)C(=O)CN1CC(n2nc(C)cc2C)C1`, the Percent Effect is 40.2%. As for `O=c1[nH]nc(CNCc2ccc(OC34CCCN(CC3)C4)cc2)[nH]1` (stereo not given), the Percent Effect was 17.6%. Under `CCOC1CCN(C(=O)Nc2ccc(=O)n(C)c2)CC1` stands 114%. As for `c1cnc(N2C[C@H]3CCN(CCN4CCCC4)C[C@H]3C2)cn1`, the Percent Effect came to 25.7%. For the compound `O=C1NCC(C(=O)NCc2ccccc2CN2CCOCC2)N1` (stereo not given), the Percent Effect is 7.25%.

Turning to `O=C1[C@@H]2CCN(Cc3ccoc3)C[C@@H]2OCCN1Cc1cccnc1`, the Percent Effect is 15.3%. As for `Cc1nc(CN2CC[C@@H]3O[C@@H](C(=O)N4CCOCC4)C[C@@H]32)cs1`, the Percent Effect amounted to 17.4%. Regarding `COCCN(C(=O)c1ccccn1)c1nc2c(s1)CCc1c-2cnn1C`, the Percent Effect was 101%.

With `O=C(NCCCC(=O)N1CCN(CC2CC2)c2ccccc21)C1CC1`, the Percent Effect amounted to 11.8%. The value for `CN(CCCN1CCCCCC1)C(=O)c1ccccc1NCC(=O)O` was 50.6%; that for `COC(=O)c1ccc(OC)c(Cn2cc(Br)cn2)c1` was 1.12%; that for `COc1ccccc1CC(=O)N1CC[C@H](O)[C@]2(CCCO2)C1` was 18.8%. Consider `O=C(c1ccco1)N1C[C@@H]2OCCN(CCN3CCCC3)[C@@H]2C1`, for which the Percent Effect was 6.01%. As to `O=C(CC1=CSC2=NCCN12)N1CCCC(CCc2cccc(F)c2)C1` (stereo not given), the Percent Effect is 28.3%. As to `CC(=O)N1CCC2(CC1)CC[C@@]1(C(=O)N(C)C)CN(S(C)(=O)=O)C[C@@H]21`, the Percent Effect was found to be 13.2%. `Cc1cc(C(=O)N2CC[C@@H]3CN(C)S(=O)(=O)[C@@H]3CC2)no1`: the Percent Effect is 9.62%. As for `Cc1nc(CN2C[C@@H]3CN(C(=O)c4cccn4C)C[C@@H]3C2)cs1`, the Percent Effect turned out to be -1.92%. As to `Cc1cc(C(=O)Nc2cccn(Cc3ccc(F)cc3)c2=O)on1`, the Percent Effect was 84.1%.
